Bioassay records deposited in PubChem BioAssay by The Scripps Research Institute Molecular Screening Center.
TEAD-YAP inh: TEAD-YAP interaction inhibition | HEK-TIYL cells, TEAD-Gal4/YAP UAS-luciferase luminescence | inhibition, % at 9.12 µM | hit rate 1.4% among 640,000; in the data active = inhibition above about 32%;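 note: 0% = median of test compound wells and 100% = reference inhibitor wells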
GPR151 activ: activators of human GPR151; Q8TDV0; PathHunter beta-arrestin GPR151 cells, luminescence; activation, % at 11.2 µM; hit rate 1% among 650,000; in the data active = activation above about 4.9%;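 note: 0% = median of compound wells and 100% = cells with positive control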
Target sequence (Q8TDV0 whole entry, looked up): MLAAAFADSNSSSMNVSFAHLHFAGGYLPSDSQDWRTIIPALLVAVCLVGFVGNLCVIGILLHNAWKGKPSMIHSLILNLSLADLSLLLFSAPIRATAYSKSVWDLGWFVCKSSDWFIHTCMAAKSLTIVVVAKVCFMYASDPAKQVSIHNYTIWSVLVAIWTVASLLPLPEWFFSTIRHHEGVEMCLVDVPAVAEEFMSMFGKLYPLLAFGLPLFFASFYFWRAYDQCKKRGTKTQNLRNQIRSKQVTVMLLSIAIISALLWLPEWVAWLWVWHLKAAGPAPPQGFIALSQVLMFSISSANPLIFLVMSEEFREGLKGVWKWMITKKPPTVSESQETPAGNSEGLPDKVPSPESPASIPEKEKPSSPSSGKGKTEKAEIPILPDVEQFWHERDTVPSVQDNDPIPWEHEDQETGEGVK
MITF inh: inhibitors of human MITF; O75030; AlphaScreen MITF homodimerization, bead proximity signal; inhibition, % at 2.6 µM; hit rate 0.91% among 650,000; AID 1259374; in the data active = inhibition above about 50%;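 note: 0% = vehicle wells with protein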
FBW7 act: human FBW7 E3 ligase activation, primary screen | Q969H0 | AlphaScreen FBW7–phospho-cyclin E peptide binding, activator screen | normalized activity (activation), % at 26.1 µM | hit rate 0.13% among 650,000; in the data active = normalized activity above about 1.9%;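 note: purified mutant Fbw7 with reduced substrate affinity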
GPR151 confirm: confirmation of human GPR151 activators; shares compounds with GPR151 activ; GPR151 PathHunter beta-arrestin cells, luminescence, 90 min; % of EA-reagent control over plate median; activation, % at 11.2 µM; 6,700 tested, under 10 active;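 active = mean percent activation across replicates above the confirmation screen cutoff of 4.91%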
GPR119 counter: activates human GPR119 in a GPR151 counter-screen; shares compounds with GPR151 activ; GPR119 PathHunter beta-arrestin cells, luminescence, 90 min; 0 = compound-well median, 100 = enzyme-acceptor control; activation, % at 11.2 µM; hit rate 0.3% among 6,700; AID 1508611;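 active = mean percent activation in the counterscreen above 29.09%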;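 note: counterscreen on off-target GPR119 to flag nonselective hits from the GPR151 activator screen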
The depositor's hits bear a star; . = no result shown; ! = not confirmed by another sample. This is a sample that favours compounds with a hit; in the whole collection about 3.5% have one here.

SMILES | TEAD-YAP inh | GPR151 activ | MITF inh | FBW7 act | GPR151 confirm | GPR119 counter
NC(=O)c1ccccc1NC(=O)CCN1C(=O)c2cccc([N+](=O)[O-])c2C1=O | -1 | 5.4* | 9 | 1 | -1 | 8
CCCCC1CN(CCC(=O)NCCOc2cccnc2)Cc2ccccc2O1 (stereo not given) | 0 | -1 | 19 | 0 | . | .
COc1ccccc1C(=O)Nc1nnc(S(=O)(=O)N2CCOCC2)s1 | -7 | 7.9* | -2 | 0 | 1 | 4
N[C@H](Cc1ccccc1)c1nc2ccc(-c3ccncc3)cc2[nH]1 | 17 | 0 | 24 | -1 | . | .
COc1cccc(NC(=S)NCc2cccnc2)c1 | 7 | 6.1*! | 15 | 0 | -1 | 0
Cc1cc(Nc2ccc3c(c2)OCO3)nc(Cl)n1 | -16 | 0 | 12 | 0 | . | .
O=C(N/N=C/c1ccccc1Br)c1cccc2cc[nH]c12 | -27 | 0 | 11 | 0 | . | .
COc1ccc(/C=C2\SC(N)=NC2=O)cc1OC | -2 | 9.1* | 19 | 0 | 0 | 10
O=c1cc2oc3cc(O)c(O)cc3c(-c3ccccc3)c-2cc1O | 13 | 6.2* | 104* | 0 | -1 | 2
O=C(O)CC1C(=O)N2CCNC2=C1C(=O)c1ccccc1 (stereo not given) | -1 | 0 | -9 | 0 | . | .
COc1ccc(C2CC(=O)N3CN(Cc4ccccc4)CSC3=C2C#N)cc1 (stereo not given) | 6 | 5.8* | 8 | 0 | -1 | -12
CCN1C(=O)Cc2ccccc21 | 5 | 6.7* | -1 | 0 | -1 | -13
COC(=O)c1ccc2c(=O)n(CCN3CCOCC3)c(SCc3csc(C)n3)nc2c1 | 3 | 1 | 30 | 0 | . | .
O=C1c2cc(Cl)c(Cl)cc2C(=O)N1c1ccc(O)cc1 | 3 | 2 | 24 | 0 | . | .
CCn1c(COc2ncnc3ccccc23)nc2cc(S(=O)(=O)N(C)C)ccc21 | -4 | 5.2* | 2 | 0 | -1 | 0
CC12CN3CC(C)(CN(C1)C3c1ccccc1Cl)C2 (stereo not given) | 5 | 5.5* | 9 | 0 | -1 | -5
CC(=O)Nc1ccc(NC(=O)COc2ccc(Br)cc2Cl)cc1 | -18 | -1 | -9 | 0 | . | .
COc1cccc(CNC(=O)c2cc3oc4ccccc4c3n2C)c1 | 18 | 0 | 5 | 0 | . | .
CC(=O)c1ccc(NC(=O)CSc2nc(C)nc3sc(C)c(C)c23)cc1 | 11 | 1 | 10 | 0 | . | .
O=C(CCN1C(=O)c2ccccc2S1(=O)=O)Nc1ccc(C(=O)O)cc1 | -4 | 7.6* | -18 | 0 | 1 | 6
COc1cc(OC)cc(-c2noc(C3CCN(S(=O)(=O)c4ccc(Cl)cc4)CC3)n2)c1 | -22 | 5.2* | 2 | 0 | 0 | 0
CC(C)(C)c1ccc(OCC(O)CS(=O)Cc2ccccc2)cc1 (stereo not given) | 0 | 5.4* | 1 | 0 | 0 | 6
COc1cc(OC)c(OC)cc1CN1CCN(C2CCCC2)CC1 | -1 | -1 | 18 | 0 | . | .
CCC(C)C(=O)Nc1ccc(F)c([N+](=O)[O-])c1 (stereo not given) | -2 | 1 | -2 | 0 | . | .
Cc1cc2c(cc1S(=O)(=O)N(C)c1ccc(Br)cc1)OCC(=O)N2 | 2 | 10* | 14 | 0 | 1 | 4
SMILES | TEAD-YAP inh | GPR151 activ | MITF inh | FBW7 act | GPR151 confirm | GPR119 counter
O=C(NCC1CCC2(CCN(C(=O)c3ccncc3)CC2)O1)c1ccc2[nH]ccc2c1 (stereo not given) | 5 | 8.0* | -5 | 0 | 0 | 12
O=C1NC(=S)NC(=O)C1=Cc1cc(Cl)ccc1OCc1ccc([N+](=O)[O-])cc1 | -31 | 1 | -10 | 0 | . | .
COc1ccc(S(=O)(=O)N2CCCCC2C(=O)O)cc1OC (stereo not given) | 11 | 3 | 9 | 0 | . | .
Cc1ccc(C)c(OCC(=O)O/N=C(\N)c2ccc(I)cc2)c1 | 3 | 5.5* | -14 | 0 | 0 | -2
COc1ccc(Cc2nnc(Nc3cc(Cl)ccc3C)[nH]c2=O)cc1 | -3 | 5.0* | 13 | 0 | 0 | 14
O=C(CCc1nnc(C2(c3ccc(Cl)cc3)CCC2)o1)NCc1ccccn1 | 8 | 5.1* | 13 | 0 | 0 | -6
O=C1NC(=O)c2cc(NC(=O)C3CC3)ccc21 | -2 | 5.2* | 4 | 0 | 0 | 5
Cc1cc(C)c(C)c(S(=O)(=O)Nc2ccc(C(=O)NCc3ccccn3)cc2)c1C | -5 | 1 | 11 | 1 | . | .
COc1ccc(-c2ncc(C(=O)NCCN(C(C)C)C(C)C)s2)cc1 | 4 | 7.8* | 14 | 0 | 0 | -6
CCOC(=O)C1=C(c2ccccc2)N=C2SCC(=O)N2C1c1cccs1 (stereo not given) | 0 | -1 | 1 | 0 | . | .
NC(=O)c1cncc(-c2cccc3c2OC(CNC(=O)C2CC=CCC2)C3)c1 (stereo not given) | 0 | 1 | -9 | 0 | . | .
COc1cc(Nc2cc(Nc3ccccc3C(N)=O)ccn2)cc(OC)c1OC | -11 | 3 | 15 | 0 | . | .
COc1cc2c(N3C(=O)CCC3=O)c3c(=O)oc(C)cn3c2cc1OC | 6 | 9.1* | -4 | 0 | 0 | 1
COc1ccc(C2C=C(Nc3ccc(F)cc3)C(=O)N2c2ccc(F)cc2)cc1 (stereo not given) | -11 | -1 | 0 | 0 | . | .
O=C(CCl)N1CCCc2ccccc21 | 17 | 11* | -5 | -1 | 0 | 2
O=C(Nc1ccnn1C1CCN(Cc2ccccc2OCCO)CC1)c1cccc(F)c1 | -6 | 5.9* | -10 | 0 | 0 | -3
Cc1c(Cl)cccc1NC(=O)CSCC(=O)Nc1ccc(Br)cc1 | 11 | 6.4* | 7 | 0 | 1 | 18
O=C(O)c1cccc(N2CCCC2=O)c1 | -6 | 5.4* | -4 | 0 | 0 | 12
O=C(c1cccs1)N1N=C(c2cccnc2)CC1c1ccccc1O (stereo not given) | -5 | 1 | 10 | 0 | . | .
CCOC(=O)C1SC(c2ccccc2)SCC1=O (stereo not given) | 1 | -2 | 26 | 0 | . | .
O=c1c2ccccc2c2ccccc2c(=O)n1-c1ccc(OC(F)(F)F)cc1 | 6 | 5.1* | 10 | 0 | -1 | -10
